Experimental data reported in the supplement of paper PMC11417369.
± gives the standard deviation of the averaged measurements. Over roughly 25,000 sequences, “ln(normalized median fluorescence intensity)” has its median near 10; the highest 2% begin near 12. The list comes from a sample in which the highest values are over-represented; it also holds similar and randomly drawn sequences.

Test system: PfAP2-G AP2 domain (GST-tagged)
Experiment: gcPBM binding intensity (ln(normalized median fluorescence intensity)); higher = stronger DNA binding
Procedure, shortened: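 Using an Agilent 4 × 180k array, primer-extended double-stranded 36-bp intergenic genomic probes and negative controls were exposed for 1 h to GST-fused P. falciparum DNA-binding domains expressed in E. coli. Binding was carried out in 1× PBS with 1% milk, 0.2 mg/ml BSA, 0.5% salmon testes DNA and 0.03% Triton X-100, and protein was detected with Alexa488 anti-GST antibody and a 488 nm scan. Binding intensity is the highest Masliner-normalised natural-log median intensity across replicate spots of either probe orientation.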

Row | Sequence | gcPBM binding intensity (ln)
1 | TTAAGAAACAAAGAAAGTACACAACATAATATAGAA [XGTACX_site477] | 11.4 ± 0.69
2 | TAAAAATAGTATACAACACACGAGGGAAAATAAAGT [CACACA_site3837] | 10.34 ± 0.099
3 | TAATTATTATTAATAGTACACACTATGGCATTTCAA [CACACA_site2488] | 11.1 ± 0.84
4 | TTTTTTTTTTCTTTTTTTTATTATATTAACGGAATT [GTGCAC_negctrl_site104] | 9.82 ± 0.17
5 | TTTCTCCCATTTTTTAGTACACAAAATATATATGTA [XGTACX_site7218] | 11.7 ± 1.1
6 | TATTTTCAAAATGTTGTACACACAAAAAAAAAAAAA [CACACA_site8437] | 11.5 ± 1.1
7 | AATAAATAAATAAATAAAACAAAGGGATTACATACA [TGCATGCA_negctrl_site513] | 9.84 ± 0.11
8 | TTTTTTATTTGACAAGCACACACTTAAATATATATA [CACACA_site3358] | 10.2 ± 0.33
9 | TAGTATTATTTTTTTTGTACATATAAATGTAAAATA [XGTACX_site5282] | 11 ± 0.71
10 | AATGTACAAATACGTACACACATATTTATATTTATA [CACACA_site6833] | 11.6 ± 0.99
11 | TATTTTTTTAAAATAGGTACACAATCAAACATTTAT [XGTACX_site8785] | 11.4 ± 0.97
12 | TTGTTCTATATATATGCATGCACGTATGTTAAATTA [TGCATGCA_site659] | 10.3 ± 0.33
13 | TTCCAAAAAATTATTACACACATATGAGCACATATA [CACACA_site4543] | 10.1 ± 0.18
14 | TATATATATATGTGTACACAATTTATCTGTATTTAT [CACACA_site5945] | 11.8 ± 0.93
15 | TATATTTATACAATATGTACATATTATATATATATA [XGTACX_site3098] | 11 ± 0.59
16 | ATACATATATACATACGTACTTATATACATATGTGC [XGTACX_site5268] | 10.9 ± 0.42
17 | TCACTATAATAATTTACACACATTTTAAGAAAATGG [CACACA_site5867] | 10 ± 0.18
18 | TATAAAAATAAAAAAAGTACACATAAAAATATATAT [XGTACX_site5189] | 11.5 ± 0.78
19 | AGATATTAAAACGTTACACACATTTATATATCTTCT [CACACA_site908] | 9.74 ± 0.2
20 | ATTTTTTTACTGCAACCATATTTTTCCCTTTTATTC [CACACA_negctrl_site1282] | 10.12 ± 0.085
21 | CAGGGCAGGGGGAAGGGTACACATAAAAGAAAATAA [XGTACX_site172] | 11.7 ± 1.1
22 | ATGGACTTTTATAGTTGTACATACTATGAGAACTTT [XGTACX_site2800] | 11.7 ± 0.85

Row | Sequence | gcPBM binding intensity (ln)
23 | AAAAAAAAAAAAAAAGGTACAGTAAAAAATTCCTCT [XGTACX_site5947] | 11.7 ± 0.98
24 | CCATATGATATATATTGTACATTATATATTATTTCT [XGTACX_site1697] | 10.7 ± 0.45
25 | AATACAATAAAAAAAAGTACACATGTATAAAAAATT [XGTACX_site8270] | 11.6 ± 0.8
26 | ATAGGCAAAAAGTGTACACATTCATTTATATAAATA [CACACA_site4480] | 11.7 ± 0.79
27 | TTTTTATAAAAATGAACACACACATATATATATATA [CACACA_site9160] | 10.2 ± 0.49
28 | ATAATGACTAAATTTAAACACACAAGGGGAGTTTAC [CACACA_site8209] | 9.725 ± 0.007
29 | CATATATAACATATAACACACATACTTAGTATTACA [CACACA_site5674] | 10.1 ± 0.24
30 | CATCTTATATAATCATGTACATATAGAGACTTCTTT [XGTACX_site7685] | 11.1 ± 0.63
31 | CACAAATATACAAATACACACAAATATACACATATA [CACACA_site7176] | 10.2 ± 0.085
32 | AATTTACACGTACGTGTACACACAAAAATATGTTTT [CACACA_site8242] | 11.8 ± 1
33 | AAATATATATATATATATATATATATATATATATAT [CACACA_negctrl_site677] | 10 ± 1
34 | TAAAAAAAAACATATACACACAAAAACGTACACATA [CACACA_site1354] | 11.8 ± 1.1
35 | ATGTTCTTATTATTGGTGCAAGAATACACAAGAAAA | 10.4 ± 0.45
36 | TATATTTATAAGTGTACACATTATATAAATCCCTAT [CACACA_site6122] | 11.7 ± 1.1
37 | AAGTTTTATTTAAATTGTACTAAAATTTTTATATTA [XGTACX_site7065] | 11 ± 0.69
38 | ACGTATAATATGTACACACACATATATACAAAAAAA [CACACA_site917] | 11.5 ± 1.1
39 | AATATATCTTTTTACGGCAACCATATTTTTCCCATT [CACACA_negctrl_site963] | 10.21 ± 0.064
40 | ATATATGTATATTTATGTACGTATTCCTGTATAGTC [XGTACX_site5763] | 11.5 ± 0.85
41 | GTATATATTTAAACACGTACACAAAACCCAAAAAAT [XGTACX_site8110] | 11.8 ± 0.96
42 | CATATAATATAATTATGTACATATATAATAATATAC [XGTACX_site5278] | 11.2 ± 0.69
43 | TACATACACAAATACACACACAAATACATACACAAA [CACACA_site704] | 10.2 ± 0.41
44 | TATAGGTATGTATGTACACACAAAAAATGGAATATA [CACACA_site7704] | 11.4 ± 0.76
